Values joined by “and” are separate entries in the source; they are usually repeats but may differ in a detail not shown here. Equal values may be shown once. Active and inactive are the calls of the source. Rule for the calls: active = hit-call score of the fitted dose curve at least 0.9, where 1 is the maximum; inconclusive = response in the unintended direction; inactive = score below 0.9.

This assay relates to SERPINA7 (gene 6906). Put plainly: CCTE_GLTED_hTBG: CCTE's human Thyroxine-binding Globulin (TBG) Inhibition Assay, Great Lakes Toxicology and Ecology Division (GLTED) Lab (AID 2284343).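 Note: active chemicals lower fluorescence versus DMSO baseline by displacing probe.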 As for the experimental part: CCTE_GLTED_hTBG is a cell-free, single-readout assay designed to test the chemicals' ability to displace T4 from the human thyroxine-binding globulin (TBG) protein. TBG is incubated in presence of test chemical for 2 hours during which disrupting chemicals displace ANSA from the TBG protein. Results read fluorescence at 380 excitation and 475 emission.CCTE_GLTED_hTBG is the assay component measured from the CCTE_GLTED_hTBG assay. It is designed to make measurements of fluorescent polarization, using a form of binding reporter, as detected with Fluorescence signals by Fluorescence technology.Data from the assay component CCTE_GLTED_hTBG was analyzed at the assay endpoint CCTE_GLTED_hTBG in the positive analysis fitting direction relative to DMSO as the negative control and baseline of activity. Using a type of binding reporter, loss-of-signal activity can be used to understand a chemical's ability to displace T4 from thyroxine-binding globulin. To generalize the intended target to other relatable targets, this assay endpoint is annotated to the 'transporter' intended target family, where the subfamily is 'hormone carrier protein'.
Human transthyretin (TTR) assay, developed at Great Lakes Toxicology and Ecology Division (GLTED) within the EPA's Center for Computational Toxicology and Exposure (CCTE), is designed to test the chemicals' ability to displace T4 from the TTR protein. TTR (0.5uM) is incubated in presence of test chemical for 2 hours during which disrupting chemicals displace ANSA from the TTR protein. Results read fluorescence at 380 excitation and 475 emission.
Broadly, the AC50 is the midpoint of the concentration-response curve, whichever way the signal moves. `CCOC(=O)C(O)(c1ccc(Cl)cc1)c1ccc(Cl)cc1`: the concentration at half-maximal activity (AC50) is 7.32 µM (active).

Regarding `CCC(C)(c1ccc(O)cc1)c1ccc(O)cc1`, the AC50 is 13.7 µM (active).

For `O=NN(c1ccccc1)c1ccccc1`, the AC50 was 13.9 µM (active).

For `ClC1=C(Cl)[C@]2(Cl)[C@@H]3[C@@H]4C[C@@H]([C@H]5O[C@@H]45)[C@@H]3[C@@]1(Cl)C2(Cl)Cl`, the AC50 is 1.56 µM (active).

Take `Cc1ccccc1CO[C@@H]1C[C@@]2(C(C)C)CC[C@]1(C)O2`: the AC50 was 22.9 µM (active).

For the compound `CC(C)(O)C(=O)Nc1ccc([N+](=O)[O-])c(C(F)(F)F)c1`, the AC50 was 35.6 µM (active).

As for `O=S(=O)(O)C(F)(F)C(F)(F)C(F)(F)C(F)(F)F`, the call was inactive.

As to `CCCCCCCCCc1ccc(O)cc1`, the AC50 is 5.76 µM (active).

Regarding `Oc1ccc(C(c2ccc(O)cc2)(C(F)(F)F)C(F)(F)F)cc1`, the AC50 was 17.1 µM (active).

Take `CC(C)(c1ccccc1)c1ccc(O)cc1`: the AC50 was 3.54 µM (active).

On to `CC(c1ccc(O)cc1)(c1ccc(O)cc1)c1ccc(O)cc1`, for which the AC50 is 11.5 µM (active).

Regarding `Cc1cc(-c2ccc(N)c(C)c2)ccc1N`, the AC50 is 26.5 µM (active) and 35.2 µM (active).

Turning to `Sc1ccccc1`, the AC50 was 14.1 µM (active).

For the compound `CCCCCCOC(=O)c1ccccc1C(=O)OCCCCCC`, the half-maximal activity concentration (AC50) is 5.7 µM (active).

On to `CCC(C)c1cc([N+](=O)[O-])cc([N+](=O)[O-])c1O` (stereo unspecified), for which the AC50 is 19.3 µM (active).

As for `O=C(O)C(F)(F)C(F)(F)C(F)(F)C(F)(F)C(F)(F)C(F)(F)C(F)(F)C(F)(F)F`, the AC50 was 86.5 µM (active).

These data come from PubChem BioAssay (EPA / NIEHS).
